Assay results: US20060069055, “Delivery of polynucleotides” (published 2006)

These sequences were tested against NF-kB p50/p50 homodimer (Homo sapiens, UniProt P19838 P19838:1-433) (assay: EMSA; Table 3 gives 92 for PO). Conditions: protein: extract; tags: nuclear extract of LPS-stimulated THP-1 cells; chain copies: 2 stated; dsDNA, one strand shown.
Text: The EMSA assay was employed to characterize oligonucleotide decoys for the NF-κB transcription factor. […] Using the above modified oligonucleotides to compete for binding for the above-mentioned NF-κB family members, it was possible to compare the binding affinity of these oligonucleotides against the high affinity radiolabeled probe and each other. This assay has also enabled the design of a decoy which selectively binds particular members of the NF-κB family. By using increasing concentrations of various oligonucleotides, it was observed that, by deleting or changing targeted residues in the binding site, it was possible to specifically decrease the binding of the decoy molecule to p50/p50 homodimers, while retaining the affinity for p65/p50 and cRel/p50 heterodimers.
The NF-κB gel shift assays (EMSA) were performed as follows. A double-stranded oligonucleotide containing a consensus NF-κB binding site (5′ […].GGC 3′) (SEQ ID NO: 26) was end-labeled with γ³²P-ATP using T4 Polynucleotide Kinase (Promega). […] The dried gels were imaged and quantitated using a Typhoon 8600 Phosphorlmager (Amersham) and ImageQuant software. […]

Sequence of NF-kB p50/p50 homodimer (P19838 1-433, one chain of several): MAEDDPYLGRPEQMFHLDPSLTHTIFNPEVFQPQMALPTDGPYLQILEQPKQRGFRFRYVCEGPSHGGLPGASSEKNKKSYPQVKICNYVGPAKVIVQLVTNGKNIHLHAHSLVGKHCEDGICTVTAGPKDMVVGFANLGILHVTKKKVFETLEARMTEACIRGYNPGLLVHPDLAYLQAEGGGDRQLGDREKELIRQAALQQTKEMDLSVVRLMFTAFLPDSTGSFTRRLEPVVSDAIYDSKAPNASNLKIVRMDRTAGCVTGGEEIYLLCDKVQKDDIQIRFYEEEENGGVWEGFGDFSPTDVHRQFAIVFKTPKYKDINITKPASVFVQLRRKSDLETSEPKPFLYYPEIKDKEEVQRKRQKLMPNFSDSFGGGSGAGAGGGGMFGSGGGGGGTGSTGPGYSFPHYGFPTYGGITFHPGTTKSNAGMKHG

Row | Sequence | IC50 [fold molar excess]
1 | AGTTGAGGACTTTCCAGGC | 96
